Source: PubChem BioAssay (Tox21)
Values joined by “and” are separate entries in the source; they are usually repeats but may differ in a detail not shown here. Equal entries are not always repeated. Inconclusive results are not listed. Entries that show only a call come without a potency. Some structures have more than one record in an assay (separate samples or runs), and their calls can disagree. Active and inactive are the calls of the source. The call rests on the fitted dose curve; in most records, active means well fitted cell-killing curve with a large enough effect in the repeat runs; inconclusive means weak or mixed curves, or effect the other way; inactive means flat fitted curve, though single readings scatter.
Potency means the concentration at half of the fitted maximal effect.

Assay: qHTS RealTime-Glo MT Cell Viability Assay in HepG2 cells - 40 hour (AID 1224870); further: nearly all actives have a fitted effect of over 50% in size
Conditions: RealTime-Glo luminescence; series mostly up to 76.8 µM
Source text: National Center for Advancing Translational Sciences [NCATS]
NIH Chemical Genomics Center [NCGC]
U.S. Environmental Protection Agency [EPA]
National Institutes of Environmental Health Sciences [NIEHS]
National Toxicology Program [NTP]
U.S. Food and Drug Administration [FDA]
Measure of cell viability is critical in the cell-base assay. Analysis of cell viability is necessary for the characterization of cell responses to cytotoxic drugs and environmental stress. A RealTime-Glo MT Cell Viability Assay to monitor cell viability in real time of continues cell culture during 40 hours of compound treatment was used to screen Tox21 10K library compounds in HepG2 cells. The RealTime-Glo MT Cell Viability Assay is a nonlytic, homogeneous, bioluminescent method to measure cell viability in real time using a simple, plate-based method. The assay involves adding NanoLuc luciferase and a cell-permeant prosubstrate to cells in culture. Viable cells reduce the proprietary prosubstrate to generate a substrate for NanoLuc luciferase. This substrate diffuses from cells into the surrounding culture medium, where it is rapidly used by the NanoLuc Enzyme to produce a luminescent signal. The signal correlates with the number of viable cells, making the assay well suited for cytotoxicity studies.
Tox21 Assay Protocol Summary:
The mixture of HepG2 cell suspension and reagents were dispensed at 600cells/6 ul/well in 1536-well tissue culture treated black solid bottom plates using a Multidrop dispenser. After the assay plates were incubated at a 37 C/5% CO2 incubator for 5 hours, 23 nL of compounds dissolved in DMSO, positive and negative controls was transferred to the assay plate by a pintool work station. The plates were incubated at 37 C for 40 hours. The luminescence intensity were measured at 0h, 8h, 16h, 24h, 32h and 40h time points using ViewLux plate reader during compound treatment.
In the case of `Cc1ccc(C(C)(C)C)c(O)c1`, the Potency is reported as “inactive”.
With `COCCOCCOCCO` the Potency was “inactive”.
For `O=C(CCCN1CCC(O)(c2ccc(Cl)cc2)CC1)c1ccc(F)cc1`, the Potency was 54.9 µM (active) and inactive.
For `C[C@]12C=CC(=O)C=C1CC[C@H]1[C@@H]3C[C@@H](O)[C@](O)(C(=O)CO)[C@@]3(C)C[C@H](O)[C@@]12F`, the Potency was “inactive”.
With `CN(Cc1cnc2nc(N)nc(N)c2n1)c1ccc(C(=O)N[C@@H](CCC(=O)O)C(=O)O)cc1` the Potency was “inactive”.
In the case of `CC[C@]12CCCN3CCc4c(n(c5ccccc45)[C@@](O)(C(=O)OC)C1)[C@@H]32`, the Potency is reported as “inactive”.
In the case of `CCCCCCCCCCC(CO)CCCCCCCC` (stereo not given), the Potency is reported as “inactive”.
With `C=C1C[C@H]2[C@@H]3C=C(C)C4=CC(=O)CC[C@]4(C)[C@H]3CC[C@]2(C)[C@@]1(OC(C)=O)C(C)=O` the Potency was “inactive”.
With `CC1=CC(C)(C)Nc2ccccc21` the Potency was “inactive”.
For `CCC/C=C/C=O`, the Potency was “inactive”.
With `CC(=O)[C@H]1CC[C@H]2[C@@H]3CC=C4C[C@@H](O)CC[C@]4(C)[C@H]3CC[C@]12C` the Potency was “inactive”.
For `OC[C@H]1O[C@@H]2O[C@H]3[C@H](O)[C@@H](O)[C@@H](O[C@H]4[C@H](O)[C@@H](O)[C@@H](O[C@H]5[C@H](O)[C@@H](O)[C@@H](O[C@H]6[C@H](O)[C@@H](O)[C@@H](O[C@H]7[C@H](O)[C@@H](O)[C@@H](O[C@H]1[C@H](O)[C@H]2O)O[C@@H]7CO)O[C@@H]6CO)O[C@@H]5CO)O[C@@H]4CO)O[C@@H]3CO`, the Potency was “inactive”.
In the case of `c1ccc2cc3ccccc3cc2c1`, the Potency is reported as “inactive”.
For `Oc1c(Cl)ccc(Cl)c1Cl`, the Potency was “inactive”.
For `C=CC(C)(O)CCC=C(C)C` (stereo not given), the Potency was “inactive”.
In the case of `CC(=O)[C@@]1(O)CC[C@H]2[C@@H]3C[C@H](C)C4=CC(=O)C=C[C@]4(C)[C@@]3(F)[C@@H](O)C[C@@]21C`, the Potency is reported as “inactive”.
With `Cc1ccc(S(=O)(=O)O)cc1C` the Potency was “inactive”.
With `C=C[C@H]1CN2CC[C@H]1C[C@H]2[C@H](O)c1ccnc2ccc(OC)cc12` the Potency was “inactive”.
In the case of `CC(C)[C@@H]1CC[C@@H](C)CC1=O`, the Potency is reported as “inactive”.
For `NCCN`, the Potency was “inactive and 13.8 µM (active)”.
In the case of `Cc1ccc(C(C)(C)C)cc1`, the Potency is reported as “inactive”.
For `CN(C)/N=N/c1nc[nH]c1C(N)=O`, the Potency was “inactive”.
In the case of `c1ccc2c(c1)ccc1ncccc12`, the Potency is reported as “inactive”.
In the case of `Nc1ccc2c(c1)C(=O)c1ccccc1C2=O`, the Potency is reported as “inactive”.
For `C[C@]12CC[C@@H]3c4ccc(O)cc4CC[C@H]3[C@@H]1CC[C@@H]2O`, the Potency was “inactive”.
For `NCCOCCO`, the Potency was “inactive”.
In the case of `CCCCCCCC/C=C\CCCCCCCC(=O)O`, the Potency is reported as “inactive”.
With `c1ccc2c(c1)[nH]c1ccccc12` the Potency was “inactive”.
For `Cc1ccc(S(=O)(=O)NCl)cc1`, the Potency was “inactive”.
In the case of `COC(=O)CC(=O)OC`, the Potency is reported as “inactive”.
In the case of `CCCCCCCCCCCCO`, the Potency is reported as “inactive”.
In the case of `CCC(=O)O[C@H]1[C@H](O[C@@H]2[C@@H](C)[C@H](O[C@H]3C[C@@](C)(OC)[C@@H](O)[C@H](C)O3)[C@@H](C)C(=O)O[C@H](CC)[C@@](C)(O)[C@H](O)[C@@H](C)C(=O)[C@H](C)C[C@@]2(C)O)O[C@H](C)C[C@@H]1N(C)C`, the Potency is reported as “inactive”.
In the case of `CC(=O)Oc1ccc(C(c2ccc(OC(C)=O)cc2)c2ccccn2)cc1`, the Potency is reported as “inactive”.
With `CC(=O)Nc1ccc2c(c1)Cc1cc(NC(C)=O)ccc1-2` the Potency was “inactive”.
In the case of `C[C@]12CC[C@@H]3c4ccc(O)cc4CC[C@H]3[C@@H]1CC[C@H]2O`, the Potency is reported as “inactive”.
For `CCO[Si](CCCNC(N)=O)(OCC)OCC`, the Potency was “inactive”.
With `CC(=O)OC(C)C` the Potency was “inactive”.
For `CCCCCCC(C)O` (stereo not given), the Potency was “inactive”.
With `CCCCCC=O` the Potency was “inactive”.
With `Nc1ccc(O)c(N)c1` the Potency was “inactive”.
